This note sets out measurements from the supplement of paper PMC4166925.

± gives the standard deviation of the averaged measurements. In all, about 33,000 sequences were measured (“E-score (dimensionless, -0.5 to 0.5)”: median about -0.049, highest 2% from about 0.37 on). This is one part of a sample in which the highest values are shown more often than they occur.

The subject of the assay is T1, PmTbr T-box DNA-binding domain (GST fusion).
T1 sequence: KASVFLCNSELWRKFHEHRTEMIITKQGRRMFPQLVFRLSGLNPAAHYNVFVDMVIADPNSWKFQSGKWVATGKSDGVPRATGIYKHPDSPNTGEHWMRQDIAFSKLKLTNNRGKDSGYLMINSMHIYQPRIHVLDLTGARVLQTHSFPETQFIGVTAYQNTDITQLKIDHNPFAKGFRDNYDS
Kind of assay: PBM E-score of 8-mer (E-score (dimensionless, -0.5 to 0.5)); Tbr is Tbrain of the sea star Patiria miniata (Pm) or the sea urchin Strongylocentrotus purpuratus (Sp); higher = stronger binding preference. To be noted: the construct has about 5 more residues each side. In a few lines:
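Using the Universal PBM Analysis Suite, every ungapped 8-mer received an enrichment E-score averaged over duplicate arrays. Probe intensities came from double-stranded Universal Agilent oligonucleotide arrays incubated with 200 nM GST-fused Tbr T-box DNA-binding domain in PBS (pH 7.5). That protein was expressed in BL21 E. coli at 20 °C and purified by glutathione affinity chromatography.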
For the sequence TAGGTTAA, the “PBM E-score of 8-mer” value is -0.216 ± 0.0052.
The result for CGAGTTAG reads -0.0558 ± 0.052; that for AGTGTGAG, 0.4585 ± 0.0031.
For AACACCAC the value was 0.3719 ± 0.0024; for AGAGGTGC, 0.411 ± 0.0084; for CGTCTTCA, -0.00878 ± 0.0017.
For AATCTTTA, the “PBM E-score of 8-mer” value is -0.0517 ± 0.059.
TCTCACCA: the “PBM E-score of 8-mer” value stood at 0.372 ± 0.011.
As to AGGATCAT, the “PBM E-score of 8-mer” value was -0.151 ± 0.0099.
With CCATCACG, the “PBM E-score of 8-mer” value was 0.033 ± 0.018.
CAAGCACC: the “PBM E-score of 8-mer” value was 0.129 ± 0.016.
For AACCTCCA, the “PBM E-score of 8-mer” value is -0.158 ± 0.028.
As for GACACCAC, the “PBM E-score of 8-mer” value came out at 0.393 ± 0.016.
On to AACTTAGA, for which the “PBM E-score of 8-mer” value was -0.157 ± 0.055.
Consider CTGTGCTA, for which the “PBM E-score of 8-mer” value was 0.0225 ± 0.0027.
With CCGCCCGA, the “PBM E-score of 8-mer” value is 0.0216 ± 0.052.
For CGTGAAAA, the “PBM E-score of 8-mer” value turned out to be 0.338 ± 0.026.
In the case of AATGTCAT, the “PBM E-score of 8-mer” value came out at -0.164 ± 0.033.
With AACACCGT, the “PBM E-score of 8-mer” value amounted to 0.329 ± 0.0059.
For AAGTGCGA, the “PBM E-score of 8-mer” value was found to be 0.4835 ± 0.00061.
Turning to CTTGACGC, the “PBM E-score of 8-mer” value came to 0.27 ± 0.0032.
With AAGGGTGT, the “PBM E-score of 8-mer” value came to 0.399 ± 0.018.
In the case of CTTGGCAC, the “PBM E-score of 8-mer” value is 0.352 ± 0.016.
Consider CTTTTACA, for which the “PBM E-score of 8-mer” value turned out to be 0.169 ± 0.025.
Turning to TCTTGCCA, the “PBM E-score of 8-mer” value was found to be 0.0678 ± 0.023.
As for AATGTTCC, the “PBM E-score of 8-mer” value came to -0.191 ± 0.0029.
The result for ATGACCAG reads -0.119 ± 0.011; that for CACGGTCG, 0.0491 ± 0.014.
Take CACACATG: the “PBM E-score of 8-mer” value came to 0.352 ± 0.0023.
With CCTAGCAA, the “PBM E-score of 8-mer” value was 0.128 ± 0.069.
For CGTTGGTA, the “PBM E-score of 8-mer” value was found to be -0.0221 ± 0.009.
Take CTGACACC: the “PBM E-score of 8-mer” value was 0.464 ± 0.0063.
On to CAAGGTGG, for which the “PBM E-score of 8-mer” value is 0.323 ± 0.03.
For GTACAGCA the value was -0.0813 ± 0.032; for CGATTGCC, -0.0231 ± 0.013; for ATCCCCAA, -0.227 ± 0.063.
Take TCTGAGAA: the “PBM E-score of 8-mer” value was -0.135 ± 0.0068.
As to TGTGTTAA, the “PBM E-score of 8-mer” value is 0.365 ± 0.029.
As to AGACCTCA, the “PBM E-score of 8-mer” value worked out at 0.0571 ± 0.053.
On to AACAATAT, for which the “PBM E-score of 8-mer” value was 0.00943 ± 0.055.
Consider GGGCCAAA, for which the “PBM E-score of 8-mer” value is -0.228 ± 0.029.
For AACACCGG, the “PBM E-score of 8-mer” value was 0.155 ± 0.04.
For CTTGGGGA the value was -0.196 ± 0.039; for AATCACAG, 0.0723 ± 0.038.
For AAGTGCCA the value was 0.41 ± 0.0065.
The result for CCGCTAAC reads 0.169 ± 0.038; that for TCGAAAGA, -0.172 ± 0.05.
Consider CCACATTC, for which the “PBM E-score of 8-mer” value is 0.104 ± 0.038.
CACACTGA: the “PBM E-score of 8-mer” value is 0.2581 ± 0.00048.
For CCGACATC the value was -0.0298 ± 0.027; for AGGTACCA, -0.0398 ± 0.018; for CAGCGGTA, -0.061 ± 0.018.
Consider CTTCGCAC, for which the “PBM E-score of 8-mer” value amounted to 0.454 ± 0.019.
For the sequence AGTGCGTC, the “PBM E-score of 8-mer” value is -0.147 ± 0.029.
AGACACCA: the “PBM E-score of 8-mer” value was 0.2603 ± 0.00061.
Consider CACCAGTA, for which the “PBM E-score of 8-mer” value turned out to be 0.132 ± 0.018.
Turning to CCCGACAC, the “PBM E-score of 8-mer” value was found to be 0.388 ± 0.012.
With AGGGTGTA, the “PBM E-score of 8-mer” value turned out to be 0.317 ± 0.0034.
As for CGATGTGA, the “PBM E-score of 8-mer” value came out at 0.228 ± 0.018.
In the case of GCTCTAGA, the “PBM E-score of 8-mer” value was -0.268 ± 0.07.
Turning to AAGCGTGA, the “PBM E-score of 8-mer” value came out at 0.401 ± 0.018.
The result for CTGAGCAC reads 0.0183 ± 0.04; that for CGTACTTA, -0.115 ± 0.042; that for AAGAAAAC, -0.0889 ± 0.032.
As to GATCGCAA, the “PBM E-score of 8-mer” value is 0.244 ± 0.013.
As to AAACCTAA, the “PBM E-score of 8-mer” value was -0.0751 ± 0.036.
For CCACATCC the value was -0.102 ± 0.032; for GCTTTCTA, -0.0965 ± 0.11; for GCCATAGA, -0.0661 ± 0.067.
Consider CCCAAAAC, for which the “PBM E-score of 8-mer” value is 0.0141 ± 0.0023.
For CTGACCAC, the “PBM E-score of 8-mer” value was 0.0865 ± 0.013.
With ACACTTTA, the “PBM E-score of 8-mer” value was 0.338 ± 0.029.
Regarding CTTACACC, the “PBM E-score of 8-mer” value came to 0.395 ± 0.013.
GGATACCC: the “PBM E-score of 8-mer” value came to -0.327 ± 0.049.
For the sequence ATTAAGTC, the “PBM E-score of 8-mer” value came out at -0.233 ± 0.059.
The result for ACAGCCTC reads -0.206 ± 0.14.
With CGAGGTCC, the “PBM E-score of 8-mer” value is -0.166 ± 0.06.
The result for ATTCTGAG reads -0.131 ± 0.012; that for CGAGTGCG, 0.225 ± 0.033.
For CGTGACAA, the “PBM E-score of 8-mer” value was determined as 0.407 ± 0.025.
In the case of CACCTCGA, the “PBM E-score of 8-mer” value worked out at 0.4483 ± 0.002.
For AGCATCCC the value was -0.136 ± 0.039; for CACGTGTA, 0.2502 ± 0.00031; for CGGTGTAA, 0.131 ± 0.037.
The result for TGTGAACA reads 0.4216 ± 0.0014; that for ACGTGTTC, 0.2198 ± 0.001.
As for CGGGGTTA, the “PBM E-score of 8-mer” value is -0.195 ± 0.071.
The result for AGGCCTGG reads -0.293 ± 0.041; that for TCTGTCAA, 0.152 ± 0.039; that for CATACAGG, -0.17 ± 0.0088.
Take TCGATTCA: the “PBM E-score of 8-mer” value is 0.0262 ± 0.015.
In the case of GCTGTCAA, the “PBM E-score of 8-mer” value worked out at 0.323 ± 0.014.
For GGCTAACA, the “PBM E-score of 8-mer” value is 0.179 ± 0.019.
On to AAACTACT, for which the “PBM E-score of 8-mer” value is 0.0819 ± 0.0066.
The result for GAGGTGAA reads 0.294 ± 0.0035.
As for TGCCCACA, the “PBM E-score of 8-mer” value turned out to be -0.0968 ± 0.015.
For GTAGGTAA, the “PBM E-score of 8-mer” value is -0.141 ± 0.024.
On to CACTTCAC, for which the “PBM E-score of 8-mer” value was found to be 0.396 ± 0.012.
The result for GCACAACA reads 0.17 ± 0.013.
The result for TTGGGAAA reads -0.102 ± 0.057.
Turning to AAAAGTGT, the “PBM E-score of 8-mer” value is 0.413 ± 0.015.
Turning to CATAACAA, the “PBM E-score of 8-mer” value is 0.0483 ± 0.038.
CCAGGTGC: the “PBM E-score of 8-mer” value came out at 0.379 ± 0.014.
On to GCTGACAC, for which the “PBM E-score of 8-mer” value amounted to 0.398 ± 0.013.
CAGGGATA: the “PBM E-score of 8-mer” value is -0.326 ± 0.061.
The result for GCTGTGAC reads 0.208 ± 0.037; that for CAGGTGGC, 0.364 ± 0.018; that for ACTTGTTA, 0.372 ± 0.044.
Regarding CTTAAGAC, the “PBM E-score of 8-mer” value is -0.218 ± 0.055.
The result for CATCAGGG reads -0.024 ± 0.045.
